From ChEMBL document CHEMBL3988442, “University of Dundee, Small-Polar-MMV Screening Library” (2021) come the findings set out here.

Common to all, as to design: scale not given: direction of the effect not stated beside the values
For test [1], the target named is Protein translocase subunit SecA (Escherichia coli (strain K12)) (UniProt P10408). The experiment in a line: Assay to Identify E. coli SecA ATPase Inhibitors. It is filed as functional. To be noted: 30 µM.
Test [2] deals with T1, Ubiquitin-activating enzyme e1, putative (Leishmania donovani (strain BPK282A1)) (UniProt E9BSI1).
T1 sequence (whole entry): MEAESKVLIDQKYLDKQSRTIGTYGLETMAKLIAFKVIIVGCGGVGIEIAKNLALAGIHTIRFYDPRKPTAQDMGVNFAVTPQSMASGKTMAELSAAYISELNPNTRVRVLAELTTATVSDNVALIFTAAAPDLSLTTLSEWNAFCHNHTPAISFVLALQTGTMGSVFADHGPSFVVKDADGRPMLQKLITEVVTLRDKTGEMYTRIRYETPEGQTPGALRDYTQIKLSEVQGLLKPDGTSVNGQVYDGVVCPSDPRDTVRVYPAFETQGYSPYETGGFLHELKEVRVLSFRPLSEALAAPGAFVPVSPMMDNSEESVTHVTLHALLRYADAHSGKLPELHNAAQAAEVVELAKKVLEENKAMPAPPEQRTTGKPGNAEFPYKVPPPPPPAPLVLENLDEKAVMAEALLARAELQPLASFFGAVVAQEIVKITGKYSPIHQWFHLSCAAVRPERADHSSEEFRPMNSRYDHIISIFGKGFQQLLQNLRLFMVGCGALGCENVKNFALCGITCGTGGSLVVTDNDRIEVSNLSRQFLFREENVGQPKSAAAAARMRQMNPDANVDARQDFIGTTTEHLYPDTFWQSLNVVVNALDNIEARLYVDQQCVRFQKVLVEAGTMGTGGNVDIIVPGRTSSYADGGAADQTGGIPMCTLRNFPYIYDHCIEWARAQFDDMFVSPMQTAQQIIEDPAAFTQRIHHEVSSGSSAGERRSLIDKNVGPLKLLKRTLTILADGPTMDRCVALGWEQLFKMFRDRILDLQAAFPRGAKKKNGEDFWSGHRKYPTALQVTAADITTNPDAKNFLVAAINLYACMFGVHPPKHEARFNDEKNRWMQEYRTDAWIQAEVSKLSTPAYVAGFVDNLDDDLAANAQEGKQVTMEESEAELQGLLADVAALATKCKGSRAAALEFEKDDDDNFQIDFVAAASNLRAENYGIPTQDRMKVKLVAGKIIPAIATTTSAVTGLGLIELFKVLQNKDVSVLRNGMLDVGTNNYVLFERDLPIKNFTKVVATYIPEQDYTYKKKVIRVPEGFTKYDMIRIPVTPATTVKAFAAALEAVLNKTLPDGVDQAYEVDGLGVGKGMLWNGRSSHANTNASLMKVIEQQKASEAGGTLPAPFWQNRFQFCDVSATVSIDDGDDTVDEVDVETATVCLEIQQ
Nature of the test: Leishmania donovani Ubiquitin Activating Enzyme (LdE1). It is filed as functional. To be noted: 30 µM.

For test [3], the target named is AMP-activated protein kinase, AMPK (Homo sapiens) (UniProt P54646+O43741+P54619+Q9UGJ0+Q9Y478+Q13131+Q9UGI9). Nature of the test: AMP-dependent Kinase enzyme assay. An in vitro enzyme assay that detects ADP turnover that is directly proportional to AMPK activity. This uses naive AMPK that is activated during the assay with MK-8722. The test is classed as functional. To be noted: 30 µM.

Test [4] has as its target Sialic acid-binding Ig-like lectin 9 (Homo sapiens) (UniProt Q9Y336). Nature of the test: Hs-Siglec9 ALPHAscreen SOP 20170721. As to conditions: 10 µM.
The next test relates to Trypanosoma cruzi. Nature of the test: Trypanosoma cruzi phosphomannomutase and mannose-1-phosphate guanylyltransferase assay. The test is classed as functional. To be noted: 10 µM.
The target in test [5] is T2, Arginase-2, mitochondrial (Homo sapiens) (UniProt P78540).
T2 sequence (whole entry): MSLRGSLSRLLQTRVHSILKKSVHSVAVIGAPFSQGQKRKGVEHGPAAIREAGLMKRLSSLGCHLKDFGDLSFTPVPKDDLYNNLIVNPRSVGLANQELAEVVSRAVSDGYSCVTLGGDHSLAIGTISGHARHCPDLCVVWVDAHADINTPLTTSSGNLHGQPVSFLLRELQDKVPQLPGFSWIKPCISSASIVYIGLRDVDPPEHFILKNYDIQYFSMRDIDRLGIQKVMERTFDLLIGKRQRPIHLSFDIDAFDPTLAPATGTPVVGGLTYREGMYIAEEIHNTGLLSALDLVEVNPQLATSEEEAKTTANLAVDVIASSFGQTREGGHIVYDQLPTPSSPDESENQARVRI
The experiment in a line: in vitro enzyme assay to detect the production of urea directly proportional to the activity of Arginase II. Also: in the data most compounds retested in dose-response had high values. The test is classed as functional. To be noted: 33.3 µM.

The target in test [6] is T3, Proteasome subunit beta (Trypanosoma cruzi) (UniProt O96673).
T3 sequence (whole entry): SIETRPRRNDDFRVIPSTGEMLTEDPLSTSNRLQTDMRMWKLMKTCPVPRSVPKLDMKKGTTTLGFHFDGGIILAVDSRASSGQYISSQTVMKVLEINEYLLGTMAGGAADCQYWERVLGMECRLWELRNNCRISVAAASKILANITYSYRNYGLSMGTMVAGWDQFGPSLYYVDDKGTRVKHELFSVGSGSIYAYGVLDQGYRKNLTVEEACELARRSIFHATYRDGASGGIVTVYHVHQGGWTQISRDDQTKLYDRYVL
The experiment in a line: Trypanosoma cruzi proteasome chymotrypsin-like activity (TcProtChymo) assay. Also: in the data most compounds retested in dose-response had high values. The test is classed as functional. To be noted: 9.37 µM.

For the next test, the species on record is Homo sapiens. The experiment in a line: To identify inhibition of the IFN signalling (Jak-Stat) pathway via expression of an eGFP reporter gene under the control of an IFN-stimulated response element (ISRE) containing MxA promoter. The test is classed as functional. To be noted: 30 µM.
In test [7] the target is T4, Tyrosyl-tRNA synthetase, putative (Trypanosoma cruzi (strain CL Brener)) (UniProt Q4DSP6).
T4 sequence (whole entry): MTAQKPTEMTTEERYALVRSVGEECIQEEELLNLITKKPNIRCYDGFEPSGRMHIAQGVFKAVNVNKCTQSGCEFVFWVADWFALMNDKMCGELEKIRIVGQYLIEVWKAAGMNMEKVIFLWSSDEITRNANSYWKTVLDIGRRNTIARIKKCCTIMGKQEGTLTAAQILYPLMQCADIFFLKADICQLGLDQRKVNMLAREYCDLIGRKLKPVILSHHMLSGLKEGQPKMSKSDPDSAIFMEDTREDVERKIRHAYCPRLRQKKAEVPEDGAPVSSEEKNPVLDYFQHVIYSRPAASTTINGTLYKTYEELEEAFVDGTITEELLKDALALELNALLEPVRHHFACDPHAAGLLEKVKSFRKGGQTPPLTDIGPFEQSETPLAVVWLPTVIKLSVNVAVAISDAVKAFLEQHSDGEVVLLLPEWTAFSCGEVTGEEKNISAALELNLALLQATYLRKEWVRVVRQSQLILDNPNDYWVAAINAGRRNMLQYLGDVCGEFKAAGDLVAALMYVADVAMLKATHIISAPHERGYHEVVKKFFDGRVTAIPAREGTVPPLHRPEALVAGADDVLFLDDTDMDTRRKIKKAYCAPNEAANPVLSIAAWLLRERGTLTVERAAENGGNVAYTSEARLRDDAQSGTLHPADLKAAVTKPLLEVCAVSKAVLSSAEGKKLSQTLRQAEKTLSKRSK
The experiment in a line: Trypanosoma cruzi tyrosyl tRNA synthetase (TcYRS) _High Tyrosine SOP. Also: in the data most compounds retested in dose-response had high values. It is filed as functional. As to conditions: 30 µM.

Test [8] has as its target T4, Tyrosyl-tRNA synthetase, putative (Trypanosoma cruzi (strain CL Brener)). The experiment in a line: Trypanosoma cruzi tyrosyl tRNA synthetase (TcYRS) SOP. It is filed as functional. To be noted: 30 µM.
Test [9] concerns the target Chromo domain-containing protein 1 (Saccharomyces cerevisiae (strain ATCC 204508 / S288c) (Baker's yeast)) (UniProt P32657). Nature of the test: ScCHD-1 Enzyme Inhibition Assay. Also: in the data most compounds retested in dose-response had high values. To be noted: 30 µM. It is filed as functional.

For some of these results: Results with a measured potency or affinity are listed apart.

Chromo domain-containing protein 1 (Saccharomyces cerevisiae (strain ATCC 204508 / S288c) (Baker's yeast)), sequence (P32657 whole entry, the tested form may be a part): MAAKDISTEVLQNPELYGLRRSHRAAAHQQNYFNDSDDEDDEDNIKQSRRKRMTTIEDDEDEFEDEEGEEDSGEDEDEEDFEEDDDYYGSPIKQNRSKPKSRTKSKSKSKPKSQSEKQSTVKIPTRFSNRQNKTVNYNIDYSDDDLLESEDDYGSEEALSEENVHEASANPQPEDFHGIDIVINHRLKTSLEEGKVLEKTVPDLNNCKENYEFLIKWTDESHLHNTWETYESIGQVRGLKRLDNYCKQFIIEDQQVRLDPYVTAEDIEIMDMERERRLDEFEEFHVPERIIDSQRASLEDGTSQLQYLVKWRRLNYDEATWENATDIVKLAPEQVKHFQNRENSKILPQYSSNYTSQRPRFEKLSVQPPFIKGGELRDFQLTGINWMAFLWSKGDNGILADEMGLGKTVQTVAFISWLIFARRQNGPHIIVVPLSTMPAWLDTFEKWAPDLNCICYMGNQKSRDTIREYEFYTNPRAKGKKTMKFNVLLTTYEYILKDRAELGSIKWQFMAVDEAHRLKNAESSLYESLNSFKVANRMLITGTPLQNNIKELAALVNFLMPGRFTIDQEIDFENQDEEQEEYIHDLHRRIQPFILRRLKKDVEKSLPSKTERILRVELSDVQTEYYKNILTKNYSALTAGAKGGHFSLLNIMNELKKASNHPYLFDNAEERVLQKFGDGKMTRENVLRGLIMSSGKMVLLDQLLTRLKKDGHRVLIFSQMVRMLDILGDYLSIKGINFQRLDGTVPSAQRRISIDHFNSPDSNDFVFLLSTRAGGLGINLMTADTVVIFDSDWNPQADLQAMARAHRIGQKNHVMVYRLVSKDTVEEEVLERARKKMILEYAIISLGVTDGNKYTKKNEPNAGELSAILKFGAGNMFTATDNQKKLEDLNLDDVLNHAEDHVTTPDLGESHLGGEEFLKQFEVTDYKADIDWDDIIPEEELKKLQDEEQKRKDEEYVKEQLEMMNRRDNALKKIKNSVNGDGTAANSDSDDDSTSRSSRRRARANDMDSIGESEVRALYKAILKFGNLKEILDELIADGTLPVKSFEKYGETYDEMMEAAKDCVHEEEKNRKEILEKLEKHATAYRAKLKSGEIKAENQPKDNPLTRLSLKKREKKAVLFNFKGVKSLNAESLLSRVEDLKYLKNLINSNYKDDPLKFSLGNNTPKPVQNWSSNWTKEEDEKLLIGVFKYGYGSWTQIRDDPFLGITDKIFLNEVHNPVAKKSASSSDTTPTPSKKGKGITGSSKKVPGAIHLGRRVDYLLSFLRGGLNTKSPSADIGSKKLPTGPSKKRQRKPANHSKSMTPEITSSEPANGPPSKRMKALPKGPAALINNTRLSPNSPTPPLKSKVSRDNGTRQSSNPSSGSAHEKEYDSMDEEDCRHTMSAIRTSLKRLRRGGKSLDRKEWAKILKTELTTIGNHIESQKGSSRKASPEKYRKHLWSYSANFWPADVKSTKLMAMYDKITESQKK
Sialic acid-binding Ig-like lectin 9 (Homo sapiens), sequence (Q9Y336 whole entry): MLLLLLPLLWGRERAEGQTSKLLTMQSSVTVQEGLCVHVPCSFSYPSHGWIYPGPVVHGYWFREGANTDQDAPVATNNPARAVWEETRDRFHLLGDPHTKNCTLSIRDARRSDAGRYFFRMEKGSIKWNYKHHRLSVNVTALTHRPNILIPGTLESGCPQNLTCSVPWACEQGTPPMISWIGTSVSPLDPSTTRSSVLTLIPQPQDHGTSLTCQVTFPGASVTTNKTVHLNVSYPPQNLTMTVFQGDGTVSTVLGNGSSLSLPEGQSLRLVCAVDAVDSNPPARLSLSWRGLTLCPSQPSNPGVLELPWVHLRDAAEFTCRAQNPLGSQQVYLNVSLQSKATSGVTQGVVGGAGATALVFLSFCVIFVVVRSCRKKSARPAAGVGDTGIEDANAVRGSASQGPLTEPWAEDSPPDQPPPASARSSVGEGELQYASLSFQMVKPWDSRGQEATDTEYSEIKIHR
Protein translocase subunit SecA (Escherichia coli (strain K12)), sequence (P10408 whole entry): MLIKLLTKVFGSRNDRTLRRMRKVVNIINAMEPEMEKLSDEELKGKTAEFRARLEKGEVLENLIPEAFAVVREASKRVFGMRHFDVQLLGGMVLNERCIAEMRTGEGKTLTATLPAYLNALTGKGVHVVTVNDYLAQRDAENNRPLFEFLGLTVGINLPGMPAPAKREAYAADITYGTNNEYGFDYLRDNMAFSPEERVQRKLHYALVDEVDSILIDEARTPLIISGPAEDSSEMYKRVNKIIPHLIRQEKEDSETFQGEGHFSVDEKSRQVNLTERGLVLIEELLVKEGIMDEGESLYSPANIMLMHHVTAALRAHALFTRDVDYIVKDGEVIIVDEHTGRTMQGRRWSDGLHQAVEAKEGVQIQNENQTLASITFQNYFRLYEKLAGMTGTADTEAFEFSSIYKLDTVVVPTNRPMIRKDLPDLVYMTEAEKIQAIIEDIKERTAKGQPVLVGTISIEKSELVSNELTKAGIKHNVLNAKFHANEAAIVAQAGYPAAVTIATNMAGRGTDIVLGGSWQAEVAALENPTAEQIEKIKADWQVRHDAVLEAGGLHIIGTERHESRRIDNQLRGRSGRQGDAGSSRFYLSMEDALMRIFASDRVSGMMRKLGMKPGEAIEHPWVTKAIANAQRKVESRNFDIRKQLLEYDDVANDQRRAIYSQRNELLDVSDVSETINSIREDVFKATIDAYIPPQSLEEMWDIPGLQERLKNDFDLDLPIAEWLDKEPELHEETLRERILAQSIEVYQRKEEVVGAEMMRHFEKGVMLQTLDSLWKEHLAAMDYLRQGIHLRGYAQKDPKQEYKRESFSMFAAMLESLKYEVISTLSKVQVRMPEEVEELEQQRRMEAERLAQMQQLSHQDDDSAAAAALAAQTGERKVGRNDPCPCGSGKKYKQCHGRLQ

In the case of `O=C(NC1CC1)[C@@H]1CCO[C@@H]2CCN(C3CCOCC3)C[C@H]21`, the Percent Effect is -7.35% in [1]; 2.6% in [2]; 3.75% in test [3]; 6.23% in test [4]; 4.62% in the test on Trypanosoma cruzi; 5.52% in test [5]. The Percent Effect was 8.49% in test [6]; -3.98% in the test listed under Homo sapiens; 6.45% in test [7]; 13.6% in test [8]; 0.47% in test [9].

As to `CCC(OC)C(=O)N1CCc2nc(NC)nc(C(=O)N3CCCC3)c2C1` (stereo unspecified), the Percent Effect is -2.18% in test [1]; 2.74% in [2]; -1.95% in test [3]; 7.16% in test [4]; -1.39% in the test with Trypanosoma cruzi; -9.58% in test [5]. Moreover, the Percent Effect is 15.5% in test [6]; 19.2% in the test filed under Homo sapiens; 5.21% in test [7]; 16.1% in [8]; -3.16% in test [9].

In the case of `CN(CC(=O)N1CCC(C(O)c2ccccc2)CC1)c1cnccn1` (stereo unspecified), the Percent Effect in [1] was -0.515%; in test [2] it was 10.8%; in [3], -0.406%; in test [4], 9.65%; in the test on Trypanosoma cruzi, -0.279%; in test [5], -2.77%. Moreover, the Percent Effect in test [6] was 8.62%; in the test listed under Homo sapiens it was 13.4%; in test [7] it was 5.94%; in test [8], 23.2%; in test [9], -7.9%.

Consider `CCc1nccn1C1CCCN(C(=O)c2cn3c(C)cccc3n2)C1` (stereo unspecified), for which the Percent Effect is -5.71% in test [1]; 10.5% in test [2]; -0.577% in [3]; 8.35% in [4]; 3.6% with Trypanosoma cruzi; -9.47% in test [5]. The Percent Effect is 6.04% in test [6]; -0.411% in the test listed under Homo sapiens; 3.19% in [7]; 15.6% in test [8]; -1.12% in test [9].

Take `c1csc(N2CCCN(Cc3nc(C4CC4)no3)CC2)n1`: the Percent Effect in test [1] was -5.91%; in [2], 10.4%; in test [3], -4.1%; in [4], 9.22%; in the test on Trypanosoma cruzi, -0.749%; in test [5], -2.49%. For the same compound, the Percent Effect was -1.18% in test [6]; 19% in the test listed under Homo sapiens; 5.83% in [7]; 14.6% in test [8]; 5.76% in test [9].

In the case of `O=C(c1ccc(Br)o1)N1CCCCC1Cn1cccn1` (stereo unspecified), the Percent Effect in test [1] is -1.08%; in test [2], 2.7%; in test [3], -1.88%; in test [4] it was 12.6%; in the test with Trypanosoma cruzi, 0.279%; in [5] it was 0.924%. Also, the Percent Effect was 15.3% in test [6]; 18.2% in the test listed under Homo sapiens; 0.99% in [7]; 3.66% in [8]; 0.762% in test [9].

As to `O=C1COc2ccc(C(=O)NS(=O)(=O)c3ccc(F)cc3F)cc2N1`, the Percent Effect in [1] is -2.51%; in test [2], -7.89%; in test [3], 6.3%; in test [4], -2.06%; in the test on Trypanosoma cruzi it was 2.15%; in test [5], -4.32%. Besides, the Percent Effect was -1.78% in test [6]; -9.03% in the test listed under Homo sapiens; 4.43% in [7]; 3.7% in [8]; 6.46% in test [9].

Regarding `O=C(NCc1cc[nH]n1)NCC(c1ccco1)N1CCCC1` (stereo unspecified), the Percent Effect in test [1] was -3.53%; in [2], 8.11%; in [3], -2.2%; in test [4], 17.4%; with Trypanosoma cruzi, 1.66%; in test [5] it was -0.744%. The Percent Effect in test [6] was 12.4%; in the test listed under Homo sapiens, 7.09%; in [7], 5.38%; in [8], 11.1%; in [9], -2.11%.

As to `Cc1cnn(CC2CCCN2C(=O)Cc2n[nH]c3ccccc23)c1` (stereo unspecified), the Percent Effect in test [1] is -5.48%; in test [2] it was 10.1%; in test [3] it was 14%; in [4], 7.2%; in the test on Trypanosoma cruzi it was 2.17%; in [5] it was 7.61%. For the same compound, the Percent Effect in [6] was -0.0819%; in the test listed under Homo sapiens it was 10.1%; in test [7] it was 8.37%; in test [8], 11.4%; in test [9] it was -3.88%.

In the case of `CCc1csc(C2CCCN(C(=O)c3cnn(CC)c3)C2)n1` (stereo unspecified), the Percent Effect in test [1] was -1.78%; in [2], -2.63%; in [3], 68.6%; in test [4] it was -1.18%; in the test with Trypanosoma cruzi, -1.46%; in test [5], 3.55%. Also, the Percent Effect in test [6] was 6.04%; in the test listed under Homo sapiens it was 6.86%; in test [7] it was 3.19%; in test [8], -2.6%; in [9] it was -7.82%.

Regarding `CCc1nc(C2CCCN(C(=O)c3ccc4c(c3)nnn4C)C2)no1` (stereo unspecified), the Percent Effect in test [1] was -9.33%; in [2] it was 18.2%; in test [3], -4.8%; in [4], -5.84%; in the test with Trypanosoma cruzi, 5.19%; in test [5] it was -4.42%. Further, the Percent Effect in test [6] was 14.3%; in the test listed under Homo sapiens, 5.49%; in test [7], -10.5%; in test [8], 21.2%; in test [9] it was -20.9%.
